# Experimental data from ChEMBL document CHEMBL4513216, “Probing the Open Global Health Chemical Diversity Library for Multistage-Active Starting Points for Next-Generation Antimalarials” (ACS Infect Dis, 2020).
# The whole screen tested about 69,000 compounds, of which about 8,600 (12%) showed an effect of 50% or more. The sample holds strong results, similar compounds and a random draw of the others, so the mix is not that of the screen.
# Tested on: Plasmodium berghei
# Test: Screen against P. berghei liver stage (PbLuc), transformed with Luciferase, at 10uM
# Assay type: functional, HepG2
# Details: tested at 10 uM
row,SMILES,INHIBITION [%]
1,Cc1ccc(-c2noc(CN3CCc4cncnc4C3)n2)cc1,38.6
2,Cc1nc[nH]c1CN1C[C@H]2CC[C@@H](C1)N(C(=O)CCc1cccnc1)C2,8.38
3,c1ccc(-c2ncn(CCCN3CCOCC3)c2-c2ccncc2)cc1,55.4
4,O=C(Nc1cc(-c2ccccc2)on1)N1CCN(CCO)CC1,43.9
5,Cc1noc(C)c1CCC(=O)N[C@@H]1CCC[C@@H](Oc2cccnc2)[C@@H]1O,-27.1
6,COCCC(=O)N1CCC(c2nc(O)cc(-c3ccncc3)n2)C1 (configuration not stated),-0.902
7,CN1C2(CCN(Cc3ccc(F)cc3)C2)c2ccccc2S1(=O)=O (configuration not stated),16.9
8,CCc1nnc(CN2CCOC(Cn3cc(C)cn3)C2)o1 (configuration not stated),15.5
9,O=C(c1ccc(O)nc1)N1CCc2ccc(O)cc2C1,11.7
10,Cc1cnn(C2CN(c3ccccc3S(=O)(=O)C(F)(F)F)C2)c1,89.4
11,O=C(Nc1ccc(CC(=O)N2CCSCC2)cc1)NC1CC1,53.8
12,CCN1C[C@H]2[C@@H](C1)N(C(=O)Cc1ccsc1)CC[C@H]2OC,-9.74
13,O=C(c1cc(-c2cccs2)nc2ccccc12)N1CCN(CCO)CC1,68.4
14,CC(C)(C)C(=O)N1CC(=O)N(Cc2ccco2)CC(O)C1 (configuration not stated),40.4
15,CCOC(=O)CNc1nc(C(C)(C)C)nc2c1cnn2C,51.3
16,Cn1cc(C[C@H]2[C@H](N3CCOCC3)CCN2C(=O)c2ccc[nH]2)cn1,55.5
17,CCOCc1nc(-c2ccc(F)cc2Cl)n(C2CCN(C)CC2)n1,8.51
18,O=C(CCNc1ncccn1)N1CCCN(c2nccs2)CC1,33.7
19,CCCc1cc(N2CCCC2Cn2nc(C)nc2C)n2ncnc2n1 (configuration not stated),53.4
20,CC(C)(C)c1cnc(CN2CCC(NC(=O)Nc3ccccc3)CC2)o1,39.4
21,COCCN1CCC2(CC1)CN(C(=O)Cc1cccnc1)CCO2,14.9
22,Cc1nn(C)c(C)c1NC(=O)c1cccc(CN2CCS(=O)(=O)CC2)c1,44.4
23,CCN(Cc1ccoc1)c1ncc(S(N)(=O)=O)s1,20.8

row,SMILES,INHIBITION [%]
1,COc1cc(-c2nc(CN(CCO)CCO)c(C)o2)ccc1F,22.5
2,Cc1cc(-n2c(C)cn(CN(C)C3CCS(=O)(=O)C3)c2=O)no1 (configuration not stated),38.8
3,COc1cc(N2C[C@H]3CC[C@@H](C2)N(CC2CCC2)C3=O)ncn1,2.15
4,COCCC(Cc1cccc(Br)c1)C(=O)NCC(N)=O (configuration not stated),12.3
5,Fc1ccccc1CN1C[C@@H](OCc2ccncc2)[C@H]2OCCC[C@H]21,23.5
6,O=C(Cc1ccccn1)N1CCN2C[C@H](Oc3cccc(F)c3)C[C@H]2C1,33
7,CN(Cc1cccnc1)[C@@H]1CN(Cc2ccccn2)[C@@H]2CCCO[C@H]12,30.3
8,Cc1sc2ncnc(N3CCC(N(C)Cc4cnn(C)c4)CC3)c2c1C,61.2
9,NC(=O)CN1CCCN(C(=O)Cc2ccc3ccccc3c2)CC1,-9.98
10,CCc1ccc(C(=O)N2CCN(CC(O)c3ccccc3)CC2)o1 (configuration not stated),37.9
11,CN1CC(c2n[nH]c(=O)n2-c2cccc(Cl)c2)CC1=O (configuration not stated),58.9
12,C[C@@H]1CN(c2ccc(Cl)cn2)C[C@@]1(O)C1CC1,25.145
13,Cc1nnc(CNC(=O)CC2CCc3ccccc32)o1 (configuration not stated),13
14,NCCc1cc(N2CCOCC2)nc(NC2CC2)n1,18.25
15,CN(C)CCN1CCOC2(CCN(c3nccs3)CC2)c2ccccc21,58.5
16,CC1CCCCN1C(=O)Cn1cnc(C#N)n1 (configuration not stated),69.3
17,CC1CCCCN1Cc1nc(Cc2ccccc2)no1 (configuration not stated),20.2
18,CC(C)N1CCc2[nH]nc(C(=O)N3CCN(C)CC3)c2C1,1.34
19,O=C(COc1cccc2c1CCC2=O)NCc1ccccc1F,1.58
20,C=c1ccoc1=C1NN=C(CNCCn2cccn2)O1,34.1
21,O=C([C@H]1CCCO1)N1CC[C@@H](O)[C@@H]1Cc1ccccc1,21.1
22,O=C(NCC1CCCCC1)N1C[C@@H]2C[C@@H]1CN2,9.97
23,NC(=O)C1CCN(Cc2csc(-c3ncccn3)n2)CC1,55.05

row,SMILES,INHIBITION [%]
1,CN(C)C(=O)N1C[C@H]2CC[C@@H](C1)N(Cc1nnc(-c3ccccc3)o1)C2,-3.73
2,Cc1cc(NC(=O)CN2CCCC2c2noc(C3CC3)n2)no1 (configuration not stated),21.6
3,COc1ccc(C(NCc2ccc(C#N)cc2)C2CC2)cc1 (configuration not stated),-22.3
4,COCCN1C(=O)C[C@H]2[C@H]1CCN2C(=O)c1ccc[nH]1,26.3
5,CN(C)S(=O)(=O)N1CCCC(c2nccnc2-c2cccc(Cl)c2)C1 (configuration not stated),5.37
6,CC(=O)NCCNC(=O)Nc1cc(C(C)(C)C)sc1C#N,42.7
7,CN1C[C@@H](C(=O)NC2CCCC2)[C@@]2(COc3ccc(F)cc3C2=O)C1,23.85
8,N#Cc1cccc(CN2C[C@@H]3CN(c4ncccn4)C[C@@H]3C2)c1,8.66
9,Cc1ncoc1C(=O)N1CCCC(c2ccc3c(N)nn(C)c3n2)C1 (configuration not stated),5.2
10,O=C(NCCCNC(=O)c1ccc(F)cc1F)c1cccc(O)c1,-2.61
11,COc1cc(-c2nc3c([nH]2)CCCNC3=O)cc(OC)c1OC,-34.8
12,CC1CN(Cc2nnsc2Cl)CCN1c1nccs1 (configuration not stated),20.2
13,Cc1cc(C2CCCN(C(=O)c3ccc(Cl)o3)C2)n[nH]1 (configuration not stated),42.9
14,OCc1n[nH]c(-c2ccc(F)cc2)n1,-17
15,O=C(O)c1ccc(COc2cccc(Cl)c2)s1,8.49
16,O=C(Nc1cccc(CNCc2csc(Br)c2)c1)C1CC1,70.7
17,COc1ccccc1NC(=O)N(CCO)Cc1ccsc1,77.6
18,Cc1nc(CN(C)C2CCN(Cc3cccc4cccnc34)C2)no1 (configuration not stated),25.3
19,Cn1cc(CN2CCC3(CCCN(C(=O)c4cscn4)C3)C2)cn1 (configuration not stated),-68.5
20,CCc1nccn1-c1nccnc1C1CCCN(C(=O)COC)C1 (configuration not stated),48.4
21,CSC(C)C(=O)N1CCCN(c2ncccc2C#N)CC1 (configuration not stated),1.78
